Screening data: PubChem, National Center for Advancing Translational Sciences (NCATS)
Rows were chosen to be rich in hits. Some 9.3% of all compounds tested hit in one or more screens of this group.
FLuc counter = inhibits or activates purified firefly luciferase, miR-21 counter-screen; P08659; purified FLuc, Km substrates, luminescence inhibition; Potency, µM (titrated, usually from 57.5 µM), without a hit: at the highest dose activity change, negative = inhibition, actives largely listed as inhibitors; hit rate 6.9% among 360,000; AID 588342;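 further: plate controls were vehicle for no effect and reference inhibitor for full effect; nearly all actives have a fitted effect of over 55% in size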
Target sequence (P08659 whole entry, looked up): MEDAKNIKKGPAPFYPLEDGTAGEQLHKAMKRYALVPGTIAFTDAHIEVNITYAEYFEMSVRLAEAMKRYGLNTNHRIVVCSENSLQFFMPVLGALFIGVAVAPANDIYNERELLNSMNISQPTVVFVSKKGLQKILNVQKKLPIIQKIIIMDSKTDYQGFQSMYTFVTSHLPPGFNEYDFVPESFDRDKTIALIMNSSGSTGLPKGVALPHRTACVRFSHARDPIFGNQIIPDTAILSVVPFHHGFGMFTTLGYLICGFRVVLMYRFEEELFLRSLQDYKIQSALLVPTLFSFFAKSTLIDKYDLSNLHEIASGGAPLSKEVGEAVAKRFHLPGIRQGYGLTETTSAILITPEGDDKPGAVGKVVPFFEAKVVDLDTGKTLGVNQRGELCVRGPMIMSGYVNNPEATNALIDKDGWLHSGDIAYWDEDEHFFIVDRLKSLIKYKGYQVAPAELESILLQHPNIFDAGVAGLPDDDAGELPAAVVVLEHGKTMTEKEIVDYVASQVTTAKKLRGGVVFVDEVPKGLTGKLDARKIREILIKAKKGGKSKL
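Purified P. pyralis luciferase (10nM final) with 10uM D-luciferin and 10uM ATP (Km levels) in 50mM Tris acetate pH 7.5, 10mM Mg acetate, 0.01% Tween-20, 0.05% BSA; qHTS 6-point titration, ~60 µM downward; luminescence read.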
SMN2 splice up = increases expression of the SMN2 splice variant; Potency, µM (doses to about 46.1 µM), for inactives: top-dose activity change, positive = activation, hits mostly activators; AID 1458; hit rate 2.8% among 210,000; HEK293 SMN2-luciferase splicing reporter, luminescence, 30-36 h; further: % of control where 0% means no effect; nearly all actives have a fitted effect of over 55% in size
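HEK293 cells carry an SMN2 minigene-luciferase reporter in which exon 7 inclusion puts luciferase in frame. Cells were seeded at 2000 cells/well, attached for 10-12 hours, then exposed to compounds for 30-36 hours at 37C before ONE-Glo luminescence.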
ELG1 genotoxic = genotoxicity induction in ELG1-luciferase HEK293T cells; Potency, µM (doses to about 46 µM), inactives show at the highest dose activity change, positive = activation, most hits filed as activators; hit rate 1.3% among 330,000; AID 504466; HEK293T ELG1-luciferase reporter, luminescence, 16 h; further: % of control where 0% means no effect; nearly all actives have a fitted effect of over 60% in size
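Genotoxic stress is detected as increased luminescence from luciferase-tagged ELG1 in HEK293T cells, measured with ONE-Glo after a 16 hr treatment at 37 °C.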
Rab9 prom act = Rab9 promoter activation; Potency, µM (highest dose often 9.22 µM), for the others: at the top dose activation, negative = inhibition, hits mostly activators; AID 485297; hit rate 2.8% among 320,000; Huh7 Rab9 promoter-luciferase reporter, luminescence, 24 h; further: % of control where 0% means no effect; nearly all actives have a fitted effect of over 60% in size
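Using Huh7 cells stably transfected with Rab9 promoter–luciferase, compounds were incubated 24 h at 37 °C, 5% CO2; luciferase luminescence was read 10 min after reagent addition.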
NPC1 promoter act = activates the NPC1 promoter. Huh7 NPC1 promoter luciferase reporter, 24 h. Potency, µM (doses to about 9.22 µM), without a hit: at the highest dose activation, hits mostly activators. hit rate 2.4% among 320,000; further: % of control where 0% means no effect; nearly all actives have a fitted effect of over 60% in size
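Luminescence from an NPC1 promoter-driven luciferase reporter in stably transfected Huh7 cells was measured after 24 h compound treatment at 37 °C, followed by 10 min ambient incubation with luciferase detection reagent.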
ELG1 DNA repair = ELG1-dependent DNA repair inhibition; HEK293T ELG1-luciferase reporter, luminescence, 16 h; DNA damage induced by 5-fluorouridine; Potency, µM (top dose mostly 46.1 µM), for inactives: at the highest dose activity change, negative = inhibition, actives largely listed as inhibitors; hit rate 2.3% among 330,000; AID 504467; further: on the % scale 0 is the no-effect control and ±100 the full control effect; nearly all actives have a fitted effect of over 55% in size
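Step one: seed 2,000 cells per well. Step two: pin-transfer compound or DMSO alongside 5-fluorouridine. Step three: incubate 16 hr, 37 °C, 5% CO2. Step four: add ONE-Glo, wait 30 min, read luminescence.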
Active calls of the source: *; ? = inconclusive; / = not tested or not shown. The call rests on the fitted dose curve; in most records, active means well fitted curve in the direction sought with a large enough effect; inconclusive means small, poorly fitted or top-dose-only effect, or another doubt; inactive means no such curve, though single readings can be large; an effect the other way counts as inactive or inconclusive. Potency means the concentration at half of the fitted maximal effect.

SMILES	FLuc counter	SMN2 splice up	ELG1 genotoxic	Rab9 prom act	NPC1 promoter act	ELG1 DNA repair
CCOC(=O)c1c(C)[nH]c(C(=O)NNC(=O)c2ccccc2)c1C	6.7µM*	11µM*	?	1.8µM*	0.56µM*	?
COc1cccc(CN(C)C(=O)c2ccc3c(=O)n4c(nc3c2)CCC4)c1	2%	/	8%	3%	3%	16%
O=C(Nc1nc(-c2ccccc2)cs1)C1CCCO1 (stereo unspecified)	24µM*	?	?	26%	?	?
O=C(N/C=C/c1ccccc1)c1ccccc1	2.1µM*	/	?	1.3µM*	1.1µM*	?
CCc1nnc(NC(=O)CSc2nnc(C)c(=O)n2N)s1	2%	/	3%	9%	9%	1%
Cc1cn(C2CCC(CO)O2)c(=O)[nH]c1=O (stereo unspecified)	1%	-7%	1%	-12%	2%	8%
CCCCCn1c(SCc2ccncc2)nc2cc(C(=O)NCc3ccco3)ccc2c1=O	2%	2%	-9%	1%	-4%	6.5µM*
CC(NC(=O)C1=Cc2ccccc2OC1)c1ccccc1 (stereo unspecified)	-3%	/	/	/	/	/
COc1ccc(C(=O)OCC(=O)Nc2ccc(Cl)cn2)cc1	-1%	/	0%	5%	-1%	-10%
N/C(=N\N=C\c1ccc2c(c1)OCO2)c1nonc1N	0.95µM*	3.5µM*	?	0.32µM*	0.4µM*	?
Cc1ccc(-c2cn(-c3cccc(Cl)c3)c(S(=O)(=O)CC(=O)Nc3ccccc3F)n2)cc1	?	13µM*	/	/	/	/
COc1cccc(OC)c1Nc1nc(C)nc2c1nnn2Cc1ccccc1Cl	-1%	/	5%	-20%	-6%	1%
CC(=O)Nc1ccc(S(=O)(=O)Nc2cc(C)ccn2)cc1	-1%	7%	1%	1%	-2%	8%
Cc1ccsc1/C=N/n1cnc2sc(C)c(C)c2c1=O	11µM*	21%	6%	?	?	?
COc1ccc(-c2nn(-c3ccccc3)cc2CNC(=O)c2cccc([N+](=O)[O-])c2)cc1	1%	10%	-2%	11%	1%	?
COC(=O)c1ccc(NS(=O)(=O)c2ccc(S(=O)(=O)N3CCOCC3)cc2)cc1	/	/	9%	/	/	?
NC1=NN=C(c2ccc3c(c2)OCCO3)CS1	5.4µM*	2.5µM*	-9%	0.56µM*	1µM*	?
Cc1cc(C)cc(-c2nnc(SCC(=O)N3CCN(C(=O)c4ccco4)CC3)o2)c1	-9%	-18%	-8%	-10%	-6%	?
COc1ccc(Cl)cc1NC(=O)CSc1nnc2[nH]c(=O)cc(-c3ccccc3)n12	1.2µM*	/	/	/	/	/
O=C(CSc1ccc2c(c1)OCCO2)Nc1cccnc1	-12%	3%	-7%	0%	-1%	?
COc1ccc(C(=O)N2CC(=O)Nc3ccc(C)cc3C2c2ccccc2)c(OC)c1 (stereo unspecified)	-11%	18%	/	/	/	/
CN(C)S(=O)(=O)c1cccc(CNCC2COc3ccccc3O2)c1 (stereo unspecified)	-2%	/	-4%	0%	-4%	?
CCC(C)c1ccc(NC(=S)NCc2ccccc2OC)cc1 (stereo unspecified)	-3%	-12%	-8%	-15%	-1%	?
c1ccc(-c2csc(NNC3=NCCCCC3)n2)cc1	15µM*	-1%	?	12%	0%	?
COc1ccc(-c2nc3c4ccccc4n(CC(=O)N4CCN(c5ccccc5F)CC4)c(=O)n3n2)cc1	-5%	/	/	/	/	/
Cc1ccnc(NC(=O)c2cc3cc(F)ccc3s2)c1	2.7µM*	/	?	1.4µM*	2.2µM*	?
CCc1ccc(-n2nc3cc(C)c(NC(=O)c4ccccc4C)cc3n2)cc1	?	11%	/	/	/	/
